# From PubChem BioAssay (Tox21)
# Inconclusive results are not listed. Entries that show only a call come without a potency. The source made the active and inactive calls. Calls follow the shape of the dose curve; as a rule, active = well fitted activation curve with a large enough effect; inconclusive = small, poorly fitted or top-dose-only effect; inactive = flat fitted curve, though single readings scatter.
# Test: qHTS assay to identify small molecule phospholipidosis (PLD) inducers (AID 1259344)
# Conditions: HepG2 phospholipidosis, LipidTOX Red imaging, 24 h; series mostly up to 38.3 µM
# In short: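 Fluorescent phospholipid staining (LipidTOX Red) measured by automated microscopy in fixed HepG2 cells after 24 h treatment; nuclei counterstained with Hoechst 33342; amiodarone as reference inducer.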
row,SMILES,Potency
1,O=C1C2CC3CC1CC(O)(C3)C2,inactive
2,COC1[C@@H](O[C@@H]2O[C@H](C)[C@@H](O[C@H]3C[C@@](C)(O)[C@H](OC(=O)CC(C)C)[C@H](C)O3)[C@H](N(C)C)[C@H]2O)[C@@H](CC=O)C[C@@H](C)[C@@H](O)/C=C/C=C/C[C@@H](C)OC(=O)C[C@H]1OC(C)=O (some centres undefined),inactive
3,Cc1ncc(C[n+]2csc(CCOP(=O)(O)O)c2C)c(N)n1,inactive
4,FC(F)(F)COCC(F)(F)F,inactive
